Source: PubChem BioAssay (NCATS)
Results filed as inconclusive are left out. Entries that show only a call come without a potency. Activity calls are given as the source filed them. Calls follow the shape of the dose curve; as a rule, active = well fitted inhibition curve with a large enough effect; inconclusive = small, poorly fitted or top-dose-only effect; inactive = flat fitted curve, though single readings scatter.

System: CRL-7250
Experiment: qHTS assay to identify novel small-molecules to repurpose for Merkel cell carcinoma treatment (AID 1296009); also: nearly all actives have a fitted effect of over 60% in size
Settings: MCC and control cell lines, CellTiter-Glo viability, 72 h; series mostly up to 92 µM
Outline: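 Cells exposed to NPC (8-point) and MIPE (11-point) compound dilutions for 72 hr at 37 degree celsius; viability read by CellTiter-Glo luminescence, normalized to no-cell and DMSO in-plate controls.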

Structure (SMILES) | Potency | outcome
COc1cc(C2OCC3(O)C(c4ccc(O[C@@H]5O[C@H](CO)[C@@H](O)[C@H](O)[C@H]5O)c(OC)c4)OCC23O)ccc1O (stereo not given in full) | inactive | –
COc1cc2c(cc1OC)CC(=O)N(CCCNC[C@H]1Cc3cc(OC)c(OC)cc31)CC2 | inactive | –
CC(=O)N[C@@H](CCCCN)C(=O)N(C)[C@@H](CC(C)C)C(=O)N[C@H](C(=O)N(C)[C@@H](Cc1ccccc1)C(=O)N[C@H](Cc1ccccc1)C(N)=O)C(C)C | – | inactive [at 4.96 µM]
COc1cc(/C=C/C(=O)O[C@H]2C[C@@H]3C(C(=O)O)=CO[C@@H](O[C@@H]4O[C@H](CO)[C@@H](O)[C@H](O)[C@H]4O)[C@@H]3[C@H]2C)ccc1O | inactive | –
COC(O)(CC(C)C)C1Oc2cc(C)[nH]c(=O)c2O1 (stereo not given) | inactive | –
C/C=C/C=C/C1=C2C(=O)C3(C)C4C(C(=O)CC(O)/C=C/C)=C(O1)C1(C)C2C2(C)OC1(O)C4(C)OC23O (stereo not given) | inactive | –
CC1=C2C(=O)C=C(CO)C2C2OC(=O)C(CS(=O)(=O)O)C2C(OC(=O)Cc2ccc(O)cc2)C1 (stereo not given) | inactive | –
COC(=O)[C@@H]1C2CC3c4[nH]c5ccccc5c4CCN3CC2CC[C@@H]1O (stereo not given in full) | inactive | –
Cc1nnc(-c2ccc3occ(-c4ccc(S(C)=O)cc4)c3c2)o1 (stereo not given) | inactive | –
COc1cc2c(cc1OC)N1C(=O)C[C@]34C=CCN5CC[C@@H]2[C@@H](CC3)[C@]514 | inactive | –
CC1C(=O)OCC2=CCN3CCC(OC(=O)C(C)(O)C1(C)O)C23 (stereo not given) | inactive | –
Cc1ccc(Cc2c(C)nc3nc(SCC(=O)NCCN4CCNCC4)nn3c2C)cc1 | inactive | –
CC1(C)CC[C@]2(C(=O)O[C@@H]3O[C@H](CO[C@@H]4O[C@H](CO)[C@@H](O)[C@H](O)[C@H]4O)[C@@H](O)[C@H](O[C@@H]4O[C@H](CO)[C@@H](O)[C@H](O)[C@H]4O)[C@H]3O)CC[C@]3(C)C(=CCC4[C@@]5(C)CC[C@H](O[C@@H]6OC[C@@H](O)[C@H](O)[C@H]6O)[C@@](C)(C(=O)O)C5CC[C@]43C)[C@@H]2C1 (stereo not given in full) | – | inactive [at 9.27 µM]
C=C1CC/C=C(/CO)C(=O)C[C@@H]2[C@@H]1CC2(C)C | inactive | –
C=C1C2(CCC(=O)OC2(C)C)CC(OC(=O)/C(C)=C/C)C2(C)C13OC14C(=O)OC(C)(C(=O)C12C(=O)OC4C)C3OC(C)=O (stereo not given) | inactive | –
CN(C)CCn1cc(S(=O)(=O)c2cccc(F)c2)c2cccnc21 | inactive | –
CC1OC(O[C@H]2[C@@H](O)C[C@@]3(C)C([C@H](O)C[C@]4(C)C3CC=C3C5CC(C)(C)CC[C@]5(C(=O)OC5OC(CO)C(O)C(O)C5OC5OCC(OC6OCC(OC7OCC(O)C(O)C7O)C(O)C6O)C(OC6OCC(O)(CO)C6O)C5O)CC[C@]34C)[C@]2(C)CO)C(O)C(O)C1O (stereo not given in full) | – | inactive [at 9.27 µM]
C/C=C1/[C@H](O[C@@H]2O[C@H](CO)[C@@H](O)[C@H](O)[C@H]2O)OC=C(C(=O)OC)[C@H]1CC(=O)O[C@@H]1O[C@H](CO)[C@@H](O)[C@H](O)[C@H]1O | inactive | –
COc1ccc(/C=C\C(=O)O)c(O[C@@H]2O[C@H](CO)[C@@H](O)[C@H](O)[C@H]2O)c1 | inactive | –
N#CC1C(=O)N=C(c2cc(Cl)ccc2O)C=C1c1cc(OCc2ccccc2)cc(OCc2ccccc2)c1 (stereo not given) | inactive | –

Structure (SMILES) | Potency | outcome
C=C1CC23CC(=O)C4C(CO)(CO)CCCC4(C)C2CCC1C3 (stereo not given) | inactive | –
Cc1onc(-c2ccccc2Cl)c1C(=O)N(C)c1ccc(Cl)cc1 | inactive | –
CSCC1OC(n2cnc3c(N)ncnc32)C(O)C1O (stereo not given) | inactive | –
COC(=O)[C@H](O)[C@H]1C(C)(C)[C@H](OC(C)=O)[C@@]2(O)C(=O)[C@]1(C)C1CC[C@]3(C)C(CC(=O)O[C@H]3c3ccoc3)[C@]13O[C@@H]32 (stereo not given in full) | inactive | –
COC(=O)C1=COC(O[C@@H]2O[C@H](CO)[C@@H](O)[C@H](O)[C@H]2O)[C@H]2[C@@H]1[C@H](OC(=O)CCc1ccc(O)cc1)C[C@]2(C)O (stereo not given in full) | inactive | –
C=C(C(=O)OC)[C@]12O[C@@](C)(CC[C@@]3(O)/C(=C\C)C(=O)O[C@]3(C)C[C@@H]1OC(=O)C(CO)CN1CCCC1C(=O)O)CC2=O (stereo not given in full) | inactive | –
COc1c2c(c(C)c3c1C(=O)OC3)OC1(C)CC(O)C34OC(O)(CCC3(C)C1C2)OC4(C)C (stereo not given) | inactive | –
C=C1CCC2C(C)(C)CCC[C@]2(C)[C@H]1CC/C(C)=C/C(=O)O (stereo not given in full) | inactive | –
COc1ccncc1C(=O)NC(=O)Nc1ccc(-c2ccccc2)c(C(F)(F)F)c1 | inactive | –
CC1=C(CO)CC(C(C)C2CCC3C4CC=C5CC(OC6OC(COC7OC(CO)C(O)C(O)C7O)C(O)C(O)C6O)CC(O)C5(C)C4CCC23C)OC1=O (stereo not given) | inactive | –
COC(=O)[C@@H](NC(=O)[C@H](CC(C)C)NC(=O)N(Cc1ccccc1)C[C@@H](O)[C@H](Cc1ccccc1)NC(=O)OC(C)(C)C)C(C)C | – | inactive [at 9.27 µM]
COc1ccc(-c2nc(-c3ccc(-c4cccc(Cl)c4)o3)[nH]c2-c2ccc(OC)cc2)cc1 | inactive | –
C=C(C(=O)O)[C@@H]1CC[C@H](C)[C@@H]2CC(=O)C(C)=C2C1 | inactive | –
CCCCc1c(-c2ccc(OC)cc2)[nH]c2nccnc12 | inactive | –
Clc1ncoc1-c1c[nH]c2ccccc12 | inactive | –
CCC(C)/C=C(C)/C=C/C1=CC2=C(Cl)C(=O)C(C)(OC(C)=O)C(=O)C2(O)C(OC)O1 (stereo not given) | inactive | –
CC1(C)C2CC[C@]3(C)C(C(=O)C=C4[C@H]5C[C@@](C)(C(=O)O)CC[C@]5(C)CC[C@]43C)[C@@]2(C)CC[C@@H]1O (stereo not given in full) | inactive | –
CC(F)(F)CN1CCOc2c(nn(-c3ccccc3Cl)c2-c2ccc(Cl)cc2)C1=O | inactive | –
C=C1C(=O)OC[C@H]2C(C(=O)O)=CC3CC(C)(C)C[C@@]132 (stereo not given in full) | inactive | –
CC(=O)OC(C)(C)/C=C/C(=O)[C@](C)(O)C1[C@H](O)C[C@@]2(C)[C@@H]3CC=C4[C@@H](C[C@H](O[C@@H]5O[C@H](CO)[C@@H](O)[C@H](O)[C@H]5O)C(=O)C4(C)C)[C@]3(C)C(=O)C[C@]12C (stereo not given in full) | inactive | –
